The values below come from PubChem BioAssay AID485297 (National Center for Advancing Translational Sciences (NCATS), 2010).

Molecules are shown by their SMILES. The whole screen tested about 320,000 compounds, of which about 9,100 (2.8%) were called active. Entries that show only a call come without a potency. Inconclusive results (about 3%) are left out. The sample holds actives, similar compounds and a random draw of the others, so the mix is not that of the screen. Calls follow the shape of the dose curve; as a rule, active = well fitted activation curve with a large enough effect; inconclusive = small, poorly fitted or top-dose-only effect; inactive = no such curve, though single readings can be large or run the other way.
Potency is read from the fitted curve at half-maximal effect.

A short description of the test: qHTS Assay for Rab9 Promoter Activators. Also: nearly all actives have a fitted effect of over 60% in size. The settings on record: Huh7 Rab9 promoter-luciferase reporter, luminescence, 24 h; series mostly up to 9.22 µM. The gist of the method: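 Using Huh7 cells stably transfected with Rab9 promoter–luciferase, compounds were incubated 24 h at 37 °C, 5% CO2; luciferase luminescence was read 10 min after reagent addition.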
In the case of `O=C(c1ccc(F)cc1)n1cc(C(=S)N2CCOCC2)c2ccccc21`, the Potency entry is “inactive”. As for `Cc1ccc(NC(=O)CCCNC(=O)c2ccc(Cl)cc2)cc1S(=O)(=O)N1CCCCC1`, the entry is “inactive”; as for `Cc1cc(C)cc(NC(=O)C(OC(=O)c2ccc(O)cc2)c2ccccc2)c1` (centres undefined), “inactive”.

Consider `O=C(NCCN1CCOCC1)c1cccc(S(=O)(=O)Nc2ccc(F)cc2)c1`, for which the Potency result is “inactive”. For the compound `O=C(NNC(=O)c1ccc(-n2cncn2)c([N+](=O)[O-])c1)c1ccccc1`, the Potency entry was “inactive”. With `CC(C)CC(=O)NC(=S)NCc1ccccc1`, the Potency entry was “inactive”. The same measure for `COc1ccccc1C1CCN(C(=S)Nc2ccc(Br)cc2)CC1`: “inactive”; for `O=C(Nc1ccc2c(c1)CCC2)c1ccc(Br)s1`: 1120 nM (active). As for `CC(C)c1nc2cc(C(=O)NC(C)c3cnn(C)c3)ccc2o1` (centres undefined), the entry is “inactive”; as for `Cc1ccc(NC(=O)COC(=O)CN2CCCCCC2=O)c(C)c1`, “inactive”; as for `O=C(Nc1ccc2oc(-c3ccccc3F)nc2c1)c1ccco1`, 1000 nM (active).

For `COc1ccc(C(=O)NCc2nnc(SCCOc3ccccc3)n2C)cc1`, the Potency entry is “inactive”. As for `Cc1ccc(C(=O)c2c(NC(=O)c3ccccc3)sc(C)c2C)cc1`, the entry is “inactive”. Turning to `O=C(Nc1cccc([N+](=O)[O-])c1)c1ccc2c(c1)OCO2`, the Potency result is “inactive”.

Regarding `O=C(O)C1CCN(C(=O)OCc2ccccc2)CC1`, the Potency was 4470 nM (active). The same measure for `Cc1ccc(C(=O)OCc2nc(N)nc(Nc3ccccc3C)n2)cc1`: “inactive”; for `CC(C)c1ccc(NC(=O)COC(=O)c2ccc(CN3CCCC3=O)cc2)cc1`: “inactive”; for `O=C(NC(=S)NC1CCCCC1)c1ccc(Cl)cc1`: “inactive”. As for `O=C(/C=C/c1ccccc1)Nc1nnc(SCC(=O)c2ccc3ccccc3c2)s1`, the entry is “inactive”; as for `CC(=O)c1sc(NC(=O)c2ccc(C)cc2)nc1C`, 1780 nM (active); as for `O=C1C2C3C=CC(C3)C2C(=O)N1c1ccc(-c2nc3ccccc3c(=O)o2)cc1` (centres undefined), “inactive”. As for `COc1ccc(-c2cn3ccsc3n2)cc1`, the figure is 708 nM (active); as for `COc1ccc(/C=C/c2nnc(NC(=O)C(C)C)s2)cc1`, “inactive”. Regarding `Cc1c(C(=O)Nc2cccc(-c3nnc4n3CCCCC4)c2)oc2ccccc12`, the Potency entry was “inactive”. For `COc1ccc([C@H]2CC(=O)C=C(c3ccc(OC(F)(F)F)cc3)C2)cc1OC`, the Potency result was “inactive”. As for `CC(C)Oc1ccc(C(=O)NCC(=O)Nc2ccc3c(c2)CCC3)cc1`, the entry is “inactive”; as for `CCN(CC)C(CNC(=O)CSc1nnnn1-c1cccc(F)c1)c1ccco1` (centres undefined), “inactive”. The same measure for `Cc1cccc(/C(N)=N/OC(=O)c2ccccc2Cl)c1`: 891 nM (active). As for `Cc1c(Br)c([N+](=O)[O-])nn1CC(=O)N1CCN(Cc2ccccc2)CC1`, the entry is “inactive”; as for `COc1cccc(CNC(=O)CN2C(=O)NC(Cc3ccccc3)(c3ccccc3)C2=O)c1` (centres undefined), “inactive”. On to `CC(=O)NCCc1nc2cc(NC(=O)c3ccccc3)ccc2n1C`, for which the Potency is 3550 nM (active). `COc1cccc(C(=O)NCCSc2ccc(Br)cc2)c1`: the Potency result is “inactive”. As to `O=C(CSc1ccccc1)Nc1cccc(S(=O)(=O)N2CCCCC2)c1`, the Potency entry was “inactive”. The same measure for `c1csc(-c2cn3c(n2)SCC3)c1`: “inactive”; for `CCCn1c(=O)c(C(=O)Nc2cc(C)ccn2)c(O)c2ccccc21`: “inactive”; for `COc1cc(F)c(C2=CC(=O)CC(C)(C)C2)cc1F`: “inactive”. The same measure for `O=C(c1ccc(N2CCOCC2)c([N+](=O)[O-])c1)N1CCN(S(=O)(=O)c2cccs2)CC1`: “inactive”; for `C(=N\n1cnnc1)/c1cccnc1`: “inactive”. For the compound `Cc1nn2cc(-c3ccc(Cl)cc3)cnc2c1Br`, the Potency was 1120 nM (active). As for `Cc1ccc(S(=O)(=O)N2CCC(C(=O)NCC3CCCO3)CC2)cc1` (centres undefined), the entry is “inactive”. Turning to `Cc1ccc(-c2noc(CSc3nnc(-c4ccncc4)n3-c3ccc(F)cc3)n2)cc1`, the Potency entry is “inactive”. In the case of `O=C(Nc1ccc([N+](=O)[O-])cc1)OCCc1ccccn1`, the Potency was 3550 nM (active). In the case of `Cc1ccc(CC(=O)Nc2ccc(S(=O)(=O)N3CCOCC3)cc2)cc1C`, the Potency entry was “inactive”. The same measure for `COc1ccc(OCCCC(=O)NCCc2ccccc2)cc1`: “inactive”; for `O=C(Cn1cc(C(=O)c2cccs2)c2ccccc21)NCc1cccs1`: “inactive”.

With `CN1CCN(C(=O)c2cnn(-c3ccccc3)c2NC(=O)c2ccc([N+](=O)[O-])cc2)CC1`, the Potency entry was “inactive”. As for `COCCN1CCN(C(=O)c2cc(COc3ccc(F)cc3Cl)on2)CC1`, the entry is “inactive”; as for `CCn1ccnc1CN(C)C(=O)c1ccc2nc(Cc3ccc(OC)cc3)oc2c1`, “inactive”. Regarding `Cc1cc(C)cc(OCC(=O)OCC(=O)NC2CCCC2)c1`, the Potency result is “inactive”. The same measure for `COc1cccc(C2=CC(=O)C[C@H](c3ccc(OC)c(OC)c3)C2)c1`: “inactive”; for `O=C(/C=C/c1cccc([N+](=O)[O-])c1)OCC(=O)N1CCOCC1`: “inactive”; for `COc1cc(OC)cc(C(=O)OCC(=O)Nc2ccc(F)cc2F)c1`: “inactive”. As to `Cn1c(NC(=O)c2ccccc2)nc2ccccc21`, the Potency is 2820 nM (active). As for `N/C(=N\OC(=O)c1cc(-c2ccccc2)nc2ccccc12)c1ccncc1`, the entry is “inactive”; as for `CN(C(=O)COC(=O)CCCc1c[nH]c2ccccc12)c1c(N)n(Cc2ccccc2)c(=O)[nH]c1=O`, “inactive”; as for `COC(=O)C1=CO[C@@H](O[C@@H]2O[C@H](CO)[C@@H](O)[C@H](O)[C@H]2O)C2C1C[C@H](O)[C@@H]2C` (some centres undefined), “inactive”. The same measure for `CC(=O)NCc1ccc(-c2csc(NC(=O)CCCc3nc4ccccc4c(=O)[nH]3)n2)cc1`: “inactive”; for `CN(C(=O)Cn1nnc(-c2ccc(F)cc2)n1)C1CCS(=O)(=O)C1` (centres undefined): “inactive”. The same measure for `Cc1ccc(-n2c(C)cc(C(=O)CSc3nnc4ccccn34)c2C)cc1`: 398 nM (active); for `O=C(CSc1nc2ccc([N+](=O)[O-])cc2[nH]1)c1ccc(Cl)cc1`: “inactive”; for `O=C(Nc1nc2cc3c(cc2s1)OCCO3)c1cccc(S(=O)(=O)N2CCOCC2)c1`: “inactive”. On to `O=C(Nc1cccc(F)c1)NC1CCCCCCC1`, for which the Potency was 3550 nM (active). Regarding `Cc1sc2ncnc(N3CCC(C(=O)Nc4ccc(F)cc4Cl)CC3)c2c1C`, the Potency result was “inactive”.

For `Cc1cc(N2CCOCC2)nc(-c2ccc(Br)cc2)n1`, the Potency entry was “inactive”. For the compound `CC1CCCCC12NC(=O)N(CC(=O)Nc1ccc(S(=O)(=O)Nc3ncccn3)cc1)C2=O` (centres undefined), the Potency result is “inactive”. As for `CCc1nnc(NC(=O)CCCSc2nc3ccccc3[nH]2)s1`, the entry is “inactive”; as for `Nc1cccc(CCc2nc3ccccc3[nH]2)c1`, “inactive”.

On to `O=C(CSc1nnc(-c2ccco2)n1-c1ccccc1)NCCc1ccccc1`, for which the Potency result is “inactive”.

`COc1ccc(C(=O)Nc2ccccc2C(=O)N/N=C/c2ccc(O)c(OC)c2)cc1`: the Potency entry was “inactive”.
